Screening data deposited in PubChem by National Center for Advancing Translational Sciences (NCATS).
FBPA coupling cs – qHTS Assay for Inhibitors of Fructose-1,6-bisphosphate Aldolase from Giardia Lamblia: Coupling assay counterscreen. AID 2472, 2010. 290,000 tested, 0.67% active. activity change, negative = inhibition, % at 58.2 µM, hits read low. coupling enzyme system counterscreen, AmpLite Red fluorescence; in the data active = activity change below about -30%
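Fluorescence at 525 nm excitation and 598 nm emission measured inhibition of the coupled detection system without aldolase. Compounds (at 57.5 uM final) were preincubated 10 min at room temperature with coupling enzyme reagent before a 20 min substrate/AmpLite Red step.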
Sfp inh – qHTS Assay for Inhibitors of Bacillus subtilis Sfp phosphopantetheinyl transferase (PPTase); 4'-phosphopantetheinyl transferase ffp (Bacillus subtilis), Q9F4F7; 310,000 tested, 3.5% active; Biochemical Sfp PPTase activity, qHTS; Potency, µM, for the others: largest response in the series, negative = inhibition, usual class: inhibitors;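 also: the enzyme is Sfp with the accession as filed and its product quenches rhodamine fluorescence; potency is read from the fitted curve at half-maximal effect; 0% = enzyme reaction without inhibitor and -100% = no enzyme wells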
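Fluorescence-quenching assay with 15 nM Sfp, 5 uM rhodamine-CoA and 12.5 uM BHQ-2-labelled ybbR peptide in pH 7.6 Hepes/MgCl2 buffer. Enzyme was pre-incubated with compound for 15 min at room temperature. Rate was taken from the 30-min fluorescence change (525/598 nm).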
Tau fluor cs – Counterscreen qHTS for Inhibitors of Tau Fibril Formation, Fluorescence Polarization; tau K18 P301L Alexa594 fluorescence, heparin fibrillization; Potency, µM (highest dose often 57.7 µM), inactives show top-dose activity change, negative = decrease; AID 1463, 2008; 280,000 tested, 0.93% active; also: potency is read from the fitted curve at half-maximal effect; nearly all actives have a fitted effect of over 55% in size
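Human K18 P301L tau (15 uM unlabeled plus 0.24 uM Alexa 594-labeled, final) in 100 mM sodium acetate pH 7 was mixed with compound and 20 uM heparin and incubated 6 hr at 37 C.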
KDM4E inh – qHTS Assay for Inhibitors of Human Jumonji Domain Containing 2E (JMJD2E); Lysine-specific demethylase 4E (Homo sapiens), B2RXH2; JMJD2E catalytic domain, FDH-coupled NADH fluorescence (FDH is formaldehyde dehydrogenase); Potency, µM (doses to about 57.1 µM), for the others: at the top dose activity change, negative = inhibition, actives largely listed as inhibitors; 230,000 tested, 1.6% active; AID 2147, 2009; active = well fitted inhibition curve with a large enough effect, not every such curve was filed as active; inconclusive = small, poorly fitted or top-dose-only effect, or another doubt; inactive = no such curve, though single readings can be large or run the other way;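 also: potency is read from the fitted curve at half-maximal effect; 0% = wells with enzyme and -100% = buffer wells without enzyme; nearly all actives have a fitted effect of over 50% in size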
Target sequence (B2RXH2 1-337 limits assumed): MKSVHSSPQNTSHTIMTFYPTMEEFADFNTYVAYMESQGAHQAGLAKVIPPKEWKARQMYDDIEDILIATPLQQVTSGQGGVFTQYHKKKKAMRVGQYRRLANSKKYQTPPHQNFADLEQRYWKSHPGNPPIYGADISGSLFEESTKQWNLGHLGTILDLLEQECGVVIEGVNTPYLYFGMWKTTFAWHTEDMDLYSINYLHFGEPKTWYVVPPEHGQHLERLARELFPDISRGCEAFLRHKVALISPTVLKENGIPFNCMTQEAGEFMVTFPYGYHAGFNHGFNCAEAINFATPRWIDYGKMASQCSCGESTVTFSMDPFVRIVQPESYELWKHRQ
Tau fibril ThT – qHTS for Inhibitors of Tau Fibril Formation, Thioflavin T Binding | Microtubule-associated protein tau (Homo sapiens), P10636 | recombinant tau K18 P301L (four-repeat tau fragment), heparin-induced fibrillization, ThT fluorescence | Potency, µM (titrated, usually from 57.4 µM), for the others: at the top dose activity, negative = inhibition, actives largely listed as inhibitors | 270,000 tested, 2.1% active | AID 1460, 2008; also: potency is read from the fitted curve at half-maximal effect; nearly all actives have a fitted effect of over 55% in size
Target sequence (P10636 561-689 P618L limits assumed): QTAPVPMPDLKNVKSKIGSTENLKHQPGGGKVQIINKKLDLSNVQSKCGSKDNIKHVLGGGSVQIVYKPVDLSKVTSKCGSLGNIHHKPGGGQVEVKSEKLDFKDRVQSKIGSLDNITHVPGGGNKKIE
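In this qHTS, human K18 P301L tau is incubated with compound and heparin for 6 hr at 37 C, and Thioflavin T fluorescence then reports fibril load.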
Tau FP inhib – qHTS for Inhibitors of Tau Fibril Formation, Fluorescence Polarization | Microtubule-associated protein tau (Homo sapiens), P10636 | K18 P301L tau heparin fibrillization, Alexa594 FP, 6 h | Potency, µM (series often up to 57.7 µM), for the others: top-dose activity, negative = inhibition, most hits filed as inhibitors | 280,000 tested, 0.39% active | AID 1468, 2008; also: potency is read from the fitted curve at half-maximal effect; nearly all actives have a fitted effect of over 55% in size
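Recombinant K18 P301L […], labeled with Alexa 594 at 0.24 uM over 15 uM unlabeled; heparin inducer 20 uM final; 37 C, 6 hr; FP endpoint.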
* marks the source's active call; other numbers are inactive results; ? = inconclusive; . = no result shown; [ ] = dose if it differs, or a comment. In the library only some 5.3% were active in any assay of this set; here they are far more common. Unless noted, calls follow the shape of the dose curve; as a rule, active = well fitted curve in the direction sought with a large enough effect; inconclusive = small, poorly fitted or top-dose-only effect, or another doubt; inactive = no such curve, though single readings can be large; an effect the other way counts as inactive or inconclusive. Unless noted, % is scaled to controls: 0 for no effect and ±100 for the full control effect.

SMILES	FBPA coupling cs	Sfp inh	Tau fluor cs	KDM4E inh	Tau fibril ThT	Tau FP inhib
CC(C)C[C@H](NC(=O)CNC(=O)[C@H](C)NC(=O)[C@H](CC(C)C)NC(=O)[C@H](CCCNC(=N)N)NC(=O)[C@H](Cc1cnc[nH]1)NC(=O)[C@@H](NC(=O)[C@@H](N)C(C)C)[C@@H](C)O)C(=O)N[C@@H](CC(C)C)C(=O)N[C@@H](CO)C(=O)N[C@@H](CCCNC(=N)N)C(=O)N[C@@H](CO)C(=O)NCC(=O)NCC(=O)N[C@H](C(=O)N[C@H](C(=O)N[C@@H](CCCCN)C(=O)N[C@@H](CC(N)=O)C(=O)N[C@@H](CC(N)=O)C(=O)N[C@@H](Cc1ccccc1)C(=O)N[C@H](C(=O)N1CCC[C@H]1C(=O)N[C@H](C(=O)N[C@@H](CC(N)=O)C(=O)N[C@H](C(=O)NCC(=O)N[C@@H](CO)C(=O)N[C@@H](CCCCN)C(=O)N[C@@H](C)C(=O)N[C@@H](Cc1ccccc1)C(N)=O)C(C)C)[C@@H](C)O)C(C)C)C(C)C)C(C)C	3	7%	.	.	.	.
CC[C@@H]1Cn2c(c3nc(-c4cc(Cl)cc(Cl)c4Cl)nc-3n(C)c2=O)N1	0	15%	-27%	.	-23%	-2%
COc1ccc(N2CCN(c3ncnc4nc[nH]c34)CC2)cc1	2	5%	-24%	7%	18µM*	11%
CCOc1ccc2[nH]c3c(NCC(C)C)ncnc3c2c1	-1	-17%	.	.	.	.
N#Cc1sc2nc(-c3ccccc3)cc(-c3ccco3)c2c1N	-21	79µM*	?	?	?	-1%
Cc1snc(SCc2ccc(F)cc2)c1C#N	-1	-5%	.	.	.	.
COc1ccc(NC(=S)Nc2ccc(C)c(S(=O)(=O)N3CCCCC3)c2)cc1	3	-4%	32µM*[quencher]	5%	4%	?
Cc1[nH]c(N=Nc2ccccc2)nc1N=Nc1ccccc1	-7	-18%	?	?	3.5µM*	-1%
CN(C)c1ccc(NC(=O)C2(c3cccs3)CCOCC2)cc1	.	.	-11%	.	?	7%
Cc1nc2ccccc2n1CCc1nc2c3ccccc3nc(SCc3cccc(F)c3)n2n1	.	.	-14%	.	-16%	-2%
CCOC(=O)c1c(NC(=S)NC)sc2c1CC(C)(C)SC2	0	20µM*	-24%	?	?	-8%
COc1ccc(NC(=O)N2CC[C@@]3(CCCN(C(C)=O)C3)C2)cc1	-4	?	.	.	.	.
Cc1cc(SCC(=O)c2ccc3c(c2)OCO3)nc2ccccc12	-1	?	?	-9%	?	-13%
O=C(NNC(=S)Nc1ccc(F)c(Cl)c1)c1ccccc1Br	2	56µM*	-22%	-3%	?	-7%
Cc1nc2cnc(Oc3ccccc3)nc2n(Cc2cccs2)c1=O	5	7%	.	.	.	.
COC(=O)c1cc(Nc2cc(C)c3c(O)cccc3n2)cc(C(=O)OC)c1	0	2%	?	-23%	.	?
N#CC(C#N)=C1C=CC=CN1/C(=C\c1ccco1)C(=O)c1ccc(-c2ccccc2)cc1	1	10%	-29%	-8%	16µM*	?
COc1ccc(-n2c(=O)c(-c3ccc(Cl)cc3)nc3cnc(N(C)C)nc32)cc1	0	-1%	.	.	.	.
CN1CCc2c(sc3c2C(=O)NC(c2ccc(OC(=O)c4ccc(Cl)cc4)cc2)N3)C1 (centres undefined)	.	.	-12%	.	6.3µM*	-4%
CC1CCc2c(cc(-c3ccccc3)n2-c2ccc(C(=O)NC(C)C)cc2)C1 (centres undefined)	.	.	?	.	?	11µM*
Cc1ccc(C2C3=C(CC(C)(C)CC3=O)Nc3[nH]c(=S)[nH]c(=O)c32)cc1 (centres undefined)	3	14µM*	-8%	?	-11%	-5%
COc1ccc(C(=O)N(c2ccc(C)cc2)S(=O)(=O)c2ccc(C)cc2)cc1	.	.	-24%	.	3%	-9%
CC(=O)Nc1ccc(N=NC2C(=O)N(C(N)=S)N=C2C)cc1 (centres undefined)	-1	?	.	.	.	.
CCC(=O)n1nc(-c2ccco2)nc1SCc1ccccc1	0	45µM*	-11%	1%	?	7%
NC(=O)NNc1ncc(C(F)(F)F)cc1Cl	2	50µM*	-1%	3%	-6%	11%
Cc1cc2c(cc3c(SCc4ccc(Cl)cc4)nncn32)o1	.	.	-26%	.	?	-3%
